According to patent US20090232783, “Method for Regulating Production of Hemoglobin Beta Chains” (published 2009):

Target: Nuclear ferritin-H (K562 nuclear extract, crude or heat/proteinase K enriched) (Homo sapiens, UniProt P02794 P02794:2-183)
Assay: competition; 20-fold greater competitor concentration than wt needed for 50% inhibition; 1000-fold vs 50-fold excess
Conditions: protein: extract; dsDNA, one strand shown
Procedure: Gel mobility shift assays. Gel retardation assays (i.e., gel shifts) were used to determine DNA binding of the extract proteins to the Rsa I (95 bp) fragment and synthetic oligonucleotides (Berg et al., (1989) Nucleic Acids Res 17, 8833-52; Fried & Crothers (1981) Nucleic Acids Res 9, 6505-25). Each reaction contained 0.5-2 ng of DNA, 1.0-5.0 ug of extract protein, 1.0-5.0 ug of poly dI:poly dC, 100 mM KCl, and binding buffer (Berg et al., (1989) Nucleic Acids Res 17, 8833-52). Unlabeled competitor oligonucleotides ranged from 15- to 2000-fold molar excess and were included in the reaction mixture with the probe before adding protein. Gels used for retardation assays were 4%, 5%, or 6% acrylamide and the running buffer was low ionic strength TAE (Berg et al., (1989) Nucleic Acids Res 17, 8833-52).
Definition of the binding site with competition gel shifts. To further localize the binding of ferritin, the 37 bp oligonucleotide was mutated in different places, replacing six nucleotides at a time with all A's, all C's, or all G's, with complementary nucleotide replacements in the opposing strand (FIG. 4A). A competition gel shift assay was done with the partially purified protein from heated K562 nuclear extract, in which each of the unlabeled mutant oligos as well as the native sequence was competed against the 32-P-labeled native sequence for binding.

Sequence | binding signal
AACTCCTAAGCAAAAAACAGAAGAGCCAAGGACAGGT | 20 fold
